cardiac RTF act: cardiac RTF calcium sensitization; IANBD-labeled TnC RTF fluorescence at EC20 calcium; 0% EC20 calcium, 100% full calcium; activation, % at 7.2 µM; 340,000 tested, 0.24% active;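 active = activation above the mean over all tested compounds plus 3 SD, cut at about 30% in these data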;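 also: rise in fluorescence read as greater calcium sensitivity of cardiac thin filaments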
Cardiac RTF inh: cardiac RTF calcium desensitization; IANBD-labeled cardiac RTF, Ca2+ fluorescence; inhibition, % at 7.15 µM; 340,000 tested, 0.12% active;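 active = inhibition above the mean inhibition of all tested compounds plus 3 SD, cut at about 17% in these data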;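 also: assay run at fixed EC70 calcium of 1.6 mM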
TMEM16A inh: inhibitors of mouse TMEM16A calcium-activated chloride channel | Q8BHY3 | HEK293 TMEM16A/YFP iodide influx fluorescence, ionomycin | normalized B-score (activity score, 25-100; higher = stronger inhibition) at 10 µM | 310,000 tested, 1.2% active;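 active = ratio plate-corrected score three or more library SD toward inhibition, starting fluorescence score within five deviations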;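 also: score derived from kinetic fluorescence span divided by baseline fluorescence per well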
Target sequence (Q8BHY3 whole entry, looked up): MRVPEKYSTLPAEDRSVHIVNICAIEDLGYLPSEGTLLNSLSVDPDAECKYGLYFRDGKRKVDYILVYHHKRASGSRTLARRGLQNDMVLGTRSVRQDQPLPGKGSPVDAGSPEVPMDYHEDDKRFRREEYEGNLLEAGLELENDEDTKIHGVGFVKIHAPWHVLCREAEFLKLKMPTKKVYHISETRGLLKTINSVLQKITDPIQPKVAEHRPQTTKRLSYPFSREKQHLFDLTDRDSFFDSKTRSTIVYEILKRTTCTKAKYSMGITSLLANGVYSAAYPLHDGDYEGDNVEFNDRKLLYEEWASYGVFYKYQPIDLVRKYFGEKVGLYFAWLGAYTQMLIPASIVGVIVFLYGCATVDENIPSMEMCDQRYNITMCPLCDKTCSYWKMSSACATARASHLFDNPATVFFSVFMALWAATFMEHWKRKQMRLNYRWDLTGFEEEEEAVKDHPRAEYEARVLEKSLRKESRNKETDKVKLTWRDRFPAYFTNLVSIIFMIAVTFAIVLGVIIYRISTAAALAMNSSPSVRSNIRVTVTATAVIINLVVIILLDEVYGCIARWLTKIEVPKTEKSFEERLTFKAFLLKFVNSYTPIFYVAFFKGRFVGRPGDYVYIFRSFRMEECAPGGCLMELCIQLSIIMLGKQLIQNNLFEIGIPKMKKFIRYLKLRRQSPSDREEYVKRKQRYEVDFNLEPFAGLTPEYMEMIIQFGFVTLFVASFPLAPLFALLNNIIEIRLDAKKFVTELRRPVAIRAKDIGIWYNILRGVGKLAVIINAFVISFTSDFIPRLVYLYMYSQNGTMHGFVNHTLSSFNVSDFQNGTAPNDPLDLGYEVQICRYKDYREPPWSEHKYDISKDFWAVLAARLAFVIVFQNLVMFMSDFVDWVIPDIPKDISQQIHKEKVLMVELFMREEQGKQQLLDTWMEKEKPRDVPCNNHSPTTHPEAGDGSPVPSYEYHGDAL
CRFBP-R2 block: blocks CRF-induced signaling of the CRF-BP/CRF-R2 complex; inhibition, % at 11.8 µM; 350,000 tested, 0.59% active; AID 588475; HEK293 CRF-R2/CRF-BP, CRF-induced calcium fluorescence;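 active = inhibition of the ligand-induced calcium signal above about 50% at the single tested concentration, limit read from the data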
TMEM16A act: activates or potentiates the mouse TMEM16A chloride channel. Q8BHY3. 340,000 tested, 0.3% active. HEK293 TMEM16A/YFP-H148Q/I152L, iodide quench fluorescence; hits give low values. B-score at 10 µM;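 active = fluorescence-ratio B-score plate-corrected deviation score at least 3 library SD below zero, with starting fluorescence score within 5 deviations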;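 also: channel opened by trigger with iodide after compound preincubation; score built on the fluorescence ratio of max minus min over baseline; more negative score means more quench and so TMEM16A activation or potentiation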
CRFR2-BP ag: CRF-BP/CRF-R2 complex agonism. HEK293 CRF-R2/CRF-BP, calcium dye fluorescence (FLIPR); percent of saturating CRF peptide response. activation, % at 13.2 µM. 350,000 tested, 0.46% active;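 active = activation of at least 50%, plus an integration ratio under a set limit after plate pattern correction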;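 also: plate controls were neutral control wells without compound for no effect and CRF at EC100 for full effect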
* marks the source's active call; other numbers are inactive results; i = inactive; / = no result given; + = active, no number. In the library only some 2.4% were active in any assay of this set; here they are far more common.

SMILES	cardiac RTF act	Cardiac RTF inh	TMEM16A inh	CRFBP-R2 block	TMEM16A act	CRFR2-BP ag
OCC1CCCC(n2cnc3c(=S)nc[nH]c32)O1 (stereo not drawn)	-1	-4	i	9	i	0
O=C(N/N=C/c1cc(Cl)cc([N+](=O)[O-])c1O)NC12CC3CC(CC(C3)C1)C2	-6	-16	i	53*	i	-3
CCN(CC)c1ccc(/C=C2/C(=O)c3ccc(C(=O)O)cc3C2=O)cc1	78*	-115	i	-228	i	215*
COc1cccc(-c2ncc3ccccc3c2COC(=O)CCCC(=O)O)c1	9	-20	/	-9	i	3
O=C(Cc1ccccc1)NN1C(=O)c2ccccc2C1=O	3	-5	i	10	i	-1
COC(=O)c1ccc2c(c1)C(C)(C)C(/C=C/c1ccccc1O)=[N+]2C	17	-10	i	-122	i	53*
COc1ccc2nc(N3CCC(C)CC3)c(C#N)cc2c1	0	-25	i	-21	i	12
COc1cc(N2CCCC2)c(OC)cc1/C=C(/C#N)c1ccc(Br)cc1	30*	-15	i	-29	i	35
CN(C)/C=N/c1nccc(-c2cccs2)n1	-2	-2	i	3	i	54*
N#Cc1c(C(F)(F)F)cc(-c2ccccc2Cl)[nH]c1=O	6	3	100*	29	i	0
CC(Cc1cccs1)NC(=S)Nc1ccc(Cl)c(Cl)c1 (stereo not drawn)	-2	-3	i	-31	i	0
CCCN(CC(=O)Nc1ccccc1OC)C(=O)CCNC(=O)c1ccccc1OC	0	0	i	-2	i	-1
CCOC(=O)CSc1nc2sc(C)c(C)c2c(=O)[nH]1	6	-5	i	27	i	2
CCN1C(=O)c2cccc3c(N)ccc(c23)C1=O	+	i	i	-136	i	213
O=C1c2ccccc2C(=O)N1c1ncc(Cc2ccc(Cl)cc2)s1	2	2	i	-8	i	208*
CC(C)[C@H](NC(=O)c1ccccc1Cl)C(=O)OCc1cc([N+](=O)[O-])cc2c1OCOC2	0	-11	i	7	i	-2
COc1cc(NC(=S)NC(=O)CCc2ccccc2)cc(OC)c1	0	-1	i	-21	i	2
CC(=O)C1=C(c2cccc([N+](=O)[O-])c2)N(C(C)=O)n2c(C)nnc2S1	-7	1	i	54*	i	-1
CC(=O)C(C(C)=O)c1cc(NS(=O)(=O)c2ccccc2)ccc1NS(=O)(=O)c1ccccc1	-3	-1	i	-97	i	160*
COC(=O)C(F)(F)Sc1c(C)[nH]c2ccccc12	4	-4	i	52*	i	0
Cc1ccccc1NCc1nnc2n1CCCCC2	-5	6	i	-5	i	1
CC(=NNC(=O)c1ccncc1)c1ccccc1Cl	0	-8	/	1	i	-3
CCOC(=O)c1ccc(N2C(=O)C=CC2=O)cc1	1	-4	25*	3	i	1
CCCCCC(=O)N1C[C@@H](n2cc(C3CC3)nn2)[C@H](O)C[C@@H]1c1ccc(C)cc1	/	/	/	12	/	-1
Cc1ccc(C)c(N2CCN(C3CCCCC3NS(=O)(=O)c3ccccc3)CC2)c1 (stereo not drawn)	-10	-8	i	-23	-6.2*	4
SMILES	cardiac RTF act	Cardiac RTF inh	TMEM16A inh	CRFBP-R2 block	TMEM16A act	CRFR2-BP ag
COc1ccc(Cl)cc1NC(=O)COC(=O)CNC(=O)c1ccc([N+](=O)[O-])c(C)c1	6	-6	i	26	i	-4
CCn1c(C)nnc1SCC(=O)NC1CCCC1	5	-4	i	2	i	-1
COc1ccc(CCNS(=O)(=O)c2ccc3c(c2)OCCO3)cc1	1	3	i	5	i	0
CC1O[C@@H](OCC2O[C@@H](Oc3cc(O)c4c(c3)OC(c3ccc(O)cc3)CC4=O)[C@H](O)[C@@H](O)[C@@H]2O)[C@H](O)[C@H](O)[C@H]1O (stereo partly drawn)	-2	0	i	2	i	2
Oc1c(Cl)cc(Cl)cc1Sc1cc(Cl)cc(Cl)c1O	/	/	100*	/	/	/
COc1ccc(-c2sc(Nc3ccccc3)n[n+]2-c2ccc(F)cc2)c(C)c1C	-3	-1	i	-4	-5*	0
Cc1ccc(OCc2nnc(SCc3nc4ccccc4[nH]3)n2Cc2ccco2)cc1	10	-5	100*	-9	i	-1
CCC(=O)c1ccc(O)cc1	-4	8	i	1	-13*	1
Cc1nnc(SCC(=O)Nc2cccc(S(=O)(=O)N(C)c3ccccc3)c2)s1	-5	-6	i	7	i	1
CC(C)N(Cc1nccn1C)C(=O)c1cc(COc2ccc3ncccc3c2)on1	-3	-3	i	-6	i	1
O=C(CC(CC(=O)c1ccccc1)c1ccncc1)c1ccccc1	-8	2	/	86*	i	-3
CCCCCN(C(=O)CCC(=O)OCC(=O)c1ccc(F)c(F)c1)c1c(N)n(CCCC)c(=O)[nH]c1=O	-20	-8	i	14	i	-1
Cc1cc(C)c(NC(=O)c2ccc(CNS(=O)(=O)c3cc(C(F)(F)F)ccc3Cl)cc2)c(C)c1	-4	0	i	59*	i	3
C#CCOCCOCCOCCNc1nc(N2CCN(C(=O)[C@H](CCCCN)n3cc(CCCC)nn3)CC2)nc(N2CCN(C(=O)[C@H](CCCCN)n3cc(CCC(=O)O)nn3)CC2)n1	1	-13	i	3	i	-1
COCCn1c(C)c(C)c(S(=O)(=O)c2ccccc2)c1N	10	-13	i	1	i	6
CCCSc1ccc2nc(-c3ccccc3)cn2c1	2	5	i	-18	i	-6
NNC(=S)NC1CCS(=O)(=O)C1 (stereo not drawn)	/	/	i	108*	i	5
CCc1c(C)sc2nc(C(C)C)nc(SCC(=O)N3CCc4ccccc4C3)c12	/	/	100*	-23	/	6
N#CC(c1ccc(Cl)cc1)c1ccc2c(C(F)(F)F)cc(C(F)(F)F)nc2n1 (stereo not drawn)	1	-17	100*	69*	i	31
N#CC1C=Cc2c(ccc3ccccc23)N1C(=O)c1ccccc1 (stereo not drawn)	6	2	/	18	i	-3
C=CCN1C(=O)/C(=C/c2ccc(OC(C)=O)c(OCC)c2[N+](=O)[O-])SC1=S	-6	-5	/	59*	i	46
O=C(NNC1=C(C(=O)C(F)(F)F)CCC1)c1ccccc1Cl	-1	-9	i	14	-19*	0
CS(=O)(=O)N1CCN(c2ccc(NC(=S)NC(=O)c3ccc4c(c3)OCO4)cc2)CC1	13	-7	i	-80	i	16

Assay outcomes as filed in PubChem.
